Hits are enriched below; roughly 1.8% of the tested compounds scored in any of these assays.
KLF5 inh: inhibitors of KLF5 expression | DLD-1 KLF5 promoter-luciferase reporter, luminescence | inhibition, % at 5 µM | actives 0.23% (n = 290,000);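 active = inhibition above a per-plate limit of that plate's mean compound inhibition plus 3 SD, cut at about 60% in these data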;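 also: higher means less KLF5 promoter-driven luciferase light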
Ba/F3 V617F tox: reduce viability of Ba/F3 cells dependent on JAK2V617F | Ba/F3 EpoR-JAK2V617F viability, ATP luminescence | inhibition, % at 5.6 µM | actives 1.1% (n = 220,000) | AID 1446;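 active = inhibition above the campaign mean plus 3 SD over all tested compounds, cut at about 24% in these data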;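 also: cytokine-independent growth of Ba/F3 cells driven by EpoR plus mutant JAK2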
APP transl inh: APP translation inhibition; SH-SY5Y APP 5'UTR-luciferase reporter, luminescence; inhibition, % at 2 µM; AID 1285; actives 0.82% (n = 190,000);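 active = inhibition above a set limit, derived from the sample mean plus 3 SD, cut at about 45% in these data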
BaF3 parental: parental Ba/F3 viability inhibition as JAK2V617F counter-screen | CellTiter-Glo ATP luminescence | inhibition, % at 5.6 µM | actives 1.1% (n = 220,000);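 active = inhibition above a per-campaign cutoff, the mean inhibition of all tested compounds plus 3 SD, cut at about 27% in these data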
IEC-6 cytotox: kills IEC-6 intestinal cells in KLF5 counter-screen | inhibition, % at 5 µM | AID 1825 | actives 0.78% (n = 290,000) | IEC-6 cytotoxicity, luminescence viability; in the data active = inhibition above about 22%
A number is an active result; . = inactive; / = no result shown.

SMILES	KLF5 inh	Ba/F3 V617F tox	APP transl inh	BaF3 parental	IEC-6 cytotox
CCCC(=O)N=C1SC2CS(=O)(=O)CC2N1c1ccc(-c2nc3ccc(C)cc3s2)cc1 (stereo unspecified)	.	.	.	.	.
CC1C/C(=C/c2ccncc2)C(=O)/C(=C/c2ccncc2)C1 (stereo unspecified)	.	.	95	.	.
CCOC(=O)C1CCC(CN(Cc2ccccc2)S(=O)(=O)c2ccc([N+](=O)[O-])cc2)CC1 (stereo unspecified)	.	.	.	.	.
Cc1ccccc1C(=O)N1CCN(c2ncccn2)CC1	.	/	/	/	.
CCc1ccc(CCC(=O)Nc2ncc(Cc3ccccc3Cl)s2)o1	.	.	71	.	.
Cc1ccc(-n2ncc3c(NCCCN4CCCC4=O)ncnc32)c(C)c1	.	.	.	47	.
COC(=O)/C(=C\Nc1ccc(Oc2ccc(F)cc2F)nc1)NC(=O)c1ccccc1	.	.	/	36	.
O=C(CCl)NCCNC(=O)c1cc(OCC(F)(F)F)ccc1OCC(F)(F)F	.	.	.	.	.
COCCNC(=S)N1CCC(NC(=O)c2ccco2)CC1	.	.	.	.	.
CCc1ccc(NC(=O)c2cnc(SC)nc2C)cc1	.	/	/	/	.
O=C(NCc1cccnc1)c1c[nH]c2cc3c(cc2c1=O)OCCO3	.	27	.	41	.
Cn1c(=O)c(-c2cc(Br)ccc2N)nc2ccccc21	.	40	.	46	.
CC(=O)Nc1ccc(NC(=O)C(C)OC(=O)C2CC3C=CC2C3)cc1 (stereo unspecified)	.	.	.	57	.
CCOC(=O)CS(=O)(=O)c1ccccc1	.	.	.	.	.
Cc1cccc(C)c1NC1=NC2(CCCCC2)N=C(N)N1	.	.	.	76	.
CCOC(=O)c1ccc(NC(=S)N(CCCN2CCN(CC)CC2)Cc2ccco2)cc1	.	.	.	.	.
O=C(OCc1nc(-c2ccccc2)oc1COC(=O)c1ccco1)c1ccco1	.	.	.	54	.
COC(=O)/C(=C/c1cccnc1)NC(=O)c1ccccc1	.	.	.	.	.
COc1ccc(N/N=C(\C#N)C(N)=O)cc1	.	.	.	.	.
Cc1c(C(=O)NCC2CCCO2)oc2ccc3c(c12)C(=O)CC(C)(C)O3 (stereo unspecified)	.	.	.	94.3	.
CN1/C(=C/C(=S)NC(=O)C2(C)CC2(Cl)Cl)C(C)(C)c2ccccc21 (stereo unspecified)	.	.	.	58	.
Cc1ccc(Cl)cc1N1CCN(c2cccc[n+]2C)CC1	.	82	.	65	.
COc1ccc(S(=O)(=O)NCCc2nnc3ccc(SCC(=O)Nc4nc(C)cs4)nn23)cc1	.	.	.	.	.
Cc1cccc(COC(=O)Nc2ccc(NC(=O)c3ccccc3Cl)cc2)c1	.	/	/	/	.
COc1ccc(S(=O)(=O)Nc2c(C)cc(C)cc2C)c2cccnc12	.	/	/	/	.
SMILES	KLF5 inh	Ba/F3 V617F tox	APP transl inh	BaF3 parental	IEC-6 cytotox
COc1ccc(/C=C/c2c(-c3ccc(OC)cc3)oc3cccnc23)cc1	.	/	/	/	.
Cn1c(Cc2ccccc2)[n+](C)c2ccccc21	.	66.6	.	68.9	.
COc1ccc(NS(=O)(=O)c2ccc(N3CCOCC3)c(NC(=O)c3ccccc3Cl)c2)cc1	.	42.7	.	41.8	.
CCCc1n(CC(O)COCC2CC=CCC2)c2ccccc2[n+]1C (stereo unspecified)	.	33	.	66	.
C/C(CC(=O)Nc1ccc(Cl)c(Cl)c1)=N\NC(=O)C(=O)N1CCCCC1	.	.	.	.	.
CCCCN1C2=NCCCN2c2cc(C)c(C)cc21	.	51	.	59	.
Cc1ccc2cc(C#N)c(SCC(=O)N3CCCc4ccccc43)nc2c1C	.	.	.	.	.
Cc1ccc(-c2nc(NC(=O)c3nn(C)cc3[N+](=O)[O-])sc2C)cc1C	.	92	96	85	.
O=C(Nc1ccc(Oc2ccccc2)cc1)C1CC1	.	.	.	.	.
Cc1onc(-c2c(F)cccc2Cl)c1C(=O)NCc1ccc2c(c1)OCO2	.	/	/	/	.
Cc1ccccc1OCCn1cnc2c(N)ncnc21	.	57	.	33	.
O=c1c(Cl)c(NCCCO)cnn1-c1nc2ccccc2[nH]1	.	34	.	63	.
C#CC(=O)N(c1ccc(OC)cc1OC)C(C(=O)NC1CCCC1)c1cccs1 (stereo unspecified)	.	100.9	.	26.6	102.3

Screening data from PubChem.
